Here are results for 40 molecules from PubChem BioAssay (NCATS).

The source made the active and inactive calls. Calls follow the shape of the dose curve; as a rule, active = well fitted inhibition curve with a large enough effect; inconclusive = small, poorly fitted or top-dose-only effect; inactive = no such curve, though single readings can be large or run the other way.

A short description of the assay: qHTS assay for measurement of the activity of small molecule inhibitors on Zika virus induced Caspase-3 activity in human astrocytoma cells (AID 1224859).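 Also: plate controls were ZIKV-infected untreated cells for no effect and uninfected cells for full effect.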 The following applies: SNB-19 ZIKV-induced caspase-3/7, luminescence, 6 h; series mostly up to 45.7 µM; activity change, negative = inhibition: at the top concentration. An excerpt:
National Center for Advancing Translational Sciences [NCATS]
Johns Hopkins University School of Medicine
Increase in the Caspase-3 activity indicates an activation of apoptosis cell death pathway caused by Zika virus infection in certain types of neuronal cells including human neural progenitor cells (hNPCs), astrocytes, and astrocytoma cell line (SNB-19). This cell-based caspase-3 activity assay measures the increased caspase-3 activity in the astrocytoma cell line (SNB-19) after a 6-hour Zika virus infection with a luminescence readout. A decrease in the luminescence signal in this assay by small molecule treatment indicates an inhibitory effect of that small molecule on the Zika virus induced caspase-3 activity that may correlate with its effect on reduction of Zika virus caused cell death.
The medium for SNB-19 cells is composed of RPMI 1640 (ATCC, Cat.# 30-2001), 10% fetal bovine serum (FBS) (GE healthcare Life Sciences, Cat.# SH30071.03), and 1% Pen/Strep (Gibco, Cat.# 15140-122). A Caspase-Glo 3/7 assay kit (catalog number G8092; Promega, Madison, WI) was used to detect caspase-3 activity induced by Zika virus infection in human cells. The reagent mixture was reconstituted as described in the protocol from the manufacturer. Polystyrene tissue culture treated and PDL coated white plates were obtained from Greiner Bio-One (Monroe, NC). Cells were seeded in 384- or 1536-well assay plates and cultured at 37 C with 5% CO2 for 16 to 20 hours. The typical cell seeding density in the 1536-well plate assay is 250 cells/well in 3ul medium for SNB-19 cells in tissue culture treated plates. Compounds were added to cells and incubated for one hour before addition of ZIKV solution to cells (2 FFU/cell). After incubation at 37 C with 5% CO2 for 6 hours, the reagent mixture of Caspase-Glo 3/7 assay kit was added to each well, followed by incubation at room temperature for 30 minutes. The luminescence intensity of the assay plates was measured using a ViewLux plate reader (PerkinElmer). Data were normalized by using the cell-containing wells without ZIKV as a negative control (0% induction of caspase 3/7 activity) and wells containing ZIKV infected cells (Caspase-3 activity induced) as a positive control (100% induction of caspase 3 activity). The percentage inhibitions of the increased Caspase-3 activity by small molecule inhibitors were then calculated.
With `COC(=O)[C@H]1[C@H]2C[C@@H]3c4[nH]c5cc(OC)ccc5c4CCN3C[C@H]2C[C@@H](OC(=O)COc2ccc(OC)cc2)[C@@H]1OC`, the “activity change, negative = inhibition” value is 3.06% (inactive).
With `CC1=C(CC(=O)O)c2cc(F)ccc2/C1=C\c1ccc(S(C)(=O)=O)cc1`, the call was inactive.
For the molecule `CC(C)(C)NCC(O)COc1ccc(NC(=O)NC2CCCCC2)cc1` (stereo not given), the “activity change, negative = inhibition” value was -1.06% (inactive).
Take `CC12CCC(CC1)C(C)(C)O2`: the “activity change, negative = inhibition” value is 13.8% (inactive).
For the molecule `C[C@@H]1C[C@H]2[C@@H]3C[C@H](F)C4=CC(=O)C=C[C@]4(C)[C@@]3(F)[C@@H](O)C[C@]2(C)[C@@]1(O)C(=O)CO`, the “activity change, negative = inhibition” value is -2.89% (inactive).
Consider `CC(C)(C)[C@]1(O)CCN2C[C@H]3c4ccccc4CCc4cccc(c43)[C@@H]2C1`, for which the molecule was called inactive.
Turning to `Nc1ccc(S(=O)(=O)Nc2nccs2)cc1`, the “activity change, negative = inhibition” value is -4.48% (inactive).
As to `CCN(CC)CCSC(=O)C(c1ccccc1)c1ccccc1`, the “activity change, negative = inhibition” value was -10.1% (inactive).
As for `COCCOC(=O)C1=C(C)NC(C)=C(C(=O)OC/C=C/c2ccccc2)C1c1cccc([N+](=O)[O-])c1` (stereo not given), the outcome was inactive.
Regarding `NCCNCCNCCNCCN`, the activity change, negative = inhibition was 14.1% [at 9.06 µM] (inactive).
The same measure, in the same setting: the figure for `Cc1ccc2nc(N)[nH]c(=O)c2c1Sc1ccncc1` is -5.46% (inactive); for `NCCNCCNCCN` it is 2.32% (inactive); for `CCN(CC)CCNC(=O)c1cc(Cl)c(N)cc1OC` it is -6.01% (inactive).
Consider `OCCN1CCN(CCCN2c3ccccc3Sc3ccc(Cl)cc32)CC1`, for which the molecule was classed as inactive.
On to `Cc1c(Cl)cccc1Nc1ccccc1C(=O)O`, for which the “activity change, negative = inhibition” value was 1.6% (inactive).
`Cc1cc(C(C#N)c2ccc(Cl)cc2)c(Cl)cc1NC(=O)c1cc(I)cc(I)c1O` (stereo not given): the “activity change, negative = inhibition” value is -3.86% (inactive).
Consider `O=Cc1ccccc1C=O`, for which the “activity change, negative = inhibition” value is -1.83% (inactive).
As to `CCCCCCCCCCCCOS(=O)(=O)O`, the “activity change, negative = inhibition” value is -2.82% (inactive).
Still for that read-out and setting: the figure for `Oc1cccc(O)c1` is 9.86% (inactive); for `COc1ccc2[nH]c(S(=O)Cc3ncc(C)c(OC)c3C)nc2n1` (stereo not given) it is -9.52% (inactive).
On the same count and under the same terms, then `N[C@@H](CSSC[C@H](N)C(=O)O)C(=O)O`, with 23% [at 0.568 µM] (inactive).
Same read-out and setting: the figure for `C[C@H]1O[C@@H](n2cc(F)c(=O)[nH]c2=O)[C@H](O)[C@@H]1O` is -7.65% (inactive); for `CN1CCCCC1CCN1c2ccccc2Sc2ccc(S(C)=O)cc21` (stereo not given) it is -2.49% (inactive); for `CCCc1c(OCCCCc2nn[nH]n2)ccc(C(C)=O)c1O` it is 6.68% (inactive).
`O=C(CCCN1CCN(c2ccccn2)CC1)c1ccc(F)cc1`: the “activity change, negative = inhibition” value is 4.98% (inactive).
Consider `CSc1ccc2c(c1)N(CCC1CCCCN1C)c1ccccc1S2` (stereo not given), for which the call was inactive.
In the case of `NC(N)=NCCC[C@H](N)C(=O)O`, the molecule was classed as inactive.
In the case of `CCOc1nc2cccc(C(=O)O)c2n1Cc1ccc(-c2ccccc2-c2nn[nH]n2)cc1`, the “activity change, negative = inhibition” value was 5.53% (inactive).
Same read-out and setting: the figure for `O=C1O[C@H](CO)[C@@H](O)[C@H](O)[C@H]1O` is -12.4% (inactive); for `N=c1c[n+](N2CCOCC2)[n-]o1` it is 13.5% (inactive).
On the same count and under the same terms, the figure for `O=C1Nc2ccc(Cl)cc2[C@@](C#CC2CC2)(C(F)(F)F)O1` is 349% (inactive).
In the case of `CNCCC(Oc1ccc(C(F)(F)F)cc1)c1ccccc1` (stereo not given), the result was inactive.
In the case of `O=C1N=C(O)CN1/N=C/c1ccc(-c2ccc([N+](=O)[O-])cc2)o1`, the molecule was called inactive.
With `CSc1ccc2c(c1)C(N1CCN(C)CC1)Cc1ccccc1S2` (stereo not given), the call was inactive.
Turning to `C=CCn1c(=O)n([C@@H]2O[C@H](CO)[C@@H](O)[C@H]2O)c2nc(N)[nH]c(=O)c21`, the “activity change, negative = inhibition” value is -6.58% (inactive).
Take `CN1CCOC(c2ccccc2)c2ccccc2C1` (stereo not given): the “activity change, negative = inhibition” value was -7.97% (inactive).
Turning to `Nc1cc(=O)[nH]c(N)n1`, the molecule was classed as inactive.
Take `O=C(O)c1ccccc1-c1ccc(C(F)(F)F)cc1`: the “activity change, negative = inhibition” value was -4.93% (inactive).
The same measure, in the same setting: the figure for `CCN(CC)C(=O)Nc1ccc(OCC(O)CNC(C)(C)C)c(C(C)=O)c1` (stereo not given) is 27.3% (inactive); for `NCC(=O)CCC(=O)O` it is -2.4% (inactive).
